Inconclusive results are not listed. Where a structure was tested more than once in an assay, its records may differ in their call. Active and inactive are the calls of the source. How the source made its calls, unless noted: active means hit-call score of the fitted dose curve at least 0.9, where 1 is the maximum; inactive means score below 0.9.
Assays:
[1] = target: Estrogen receptor (Homo sapiens) (UniProt P03372); assay: OT_ERa_GFPERaERE_0120: Odyssey Thera (OT) 2-hour HeLa Transcription Induction Assay for Estrogen Receptor (AID 2283382; active means hit-call score of the fitted dose curve at least 0.9, where 1 is the maximum)
Sequence of Estrogen receptor (Homo sapiens) (P03372 whole entry, looked up): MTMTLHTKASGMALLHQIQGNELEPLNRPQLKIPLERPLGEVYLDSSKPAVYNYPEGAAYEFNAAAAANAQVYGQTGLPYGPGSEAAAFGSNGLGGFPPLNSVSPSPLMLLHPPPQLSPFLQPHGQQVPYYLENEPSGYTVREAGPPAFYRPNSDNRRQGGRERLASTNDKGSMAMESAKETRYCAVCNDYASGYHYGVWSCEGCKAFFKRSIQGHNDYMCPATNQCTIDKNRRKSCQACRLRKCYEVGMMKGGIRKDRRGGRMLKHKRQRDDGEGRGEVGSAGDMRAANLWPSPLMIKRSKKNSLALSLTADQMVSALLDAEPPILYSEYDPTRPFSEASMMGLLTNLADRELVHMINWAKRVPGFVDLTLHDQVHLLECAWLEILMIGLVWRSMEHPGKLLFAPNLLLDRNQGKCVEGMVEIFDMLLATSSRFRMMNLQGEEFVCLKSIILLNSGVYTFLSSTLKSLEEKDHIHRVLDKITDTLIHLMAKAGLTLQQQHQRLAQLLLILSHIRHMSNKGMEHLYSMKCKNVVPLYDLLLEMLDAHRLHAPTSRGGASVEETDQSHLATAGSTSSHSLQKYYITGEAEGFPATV
In short: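 HeLa, 384-well, 2 h chemical exposure; GFP reporter induction (ERE), fluorescence microscopy; high content image analysis; positive fitting direction vs DMSO.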

[2] = target: Peroxisome proliferator-activated receptor gamma (Homo sapiens) (UniProt P37231); assay: OT_PPARg_PPARgSRC1_0480: Odyssey Thera (OT) 8-hour Protein-Complementation Assay for Peroxisome Proliferator-activated Receptor Gamma / SRC-1 Co-activator (AID 2283387; active means hit-call score of the fitted dose curve at least 0.9, where 1 is the maximum;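 further: nuclear to cytoplasmic split Venus YFP fluorescence ratio reporting PPARg SRC-1 interaction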)
Sequence of Peroxisome proliferator-activated receptor gamma (Homo sapiens) (P37231 whole entry, looked up, the tested form may be a part): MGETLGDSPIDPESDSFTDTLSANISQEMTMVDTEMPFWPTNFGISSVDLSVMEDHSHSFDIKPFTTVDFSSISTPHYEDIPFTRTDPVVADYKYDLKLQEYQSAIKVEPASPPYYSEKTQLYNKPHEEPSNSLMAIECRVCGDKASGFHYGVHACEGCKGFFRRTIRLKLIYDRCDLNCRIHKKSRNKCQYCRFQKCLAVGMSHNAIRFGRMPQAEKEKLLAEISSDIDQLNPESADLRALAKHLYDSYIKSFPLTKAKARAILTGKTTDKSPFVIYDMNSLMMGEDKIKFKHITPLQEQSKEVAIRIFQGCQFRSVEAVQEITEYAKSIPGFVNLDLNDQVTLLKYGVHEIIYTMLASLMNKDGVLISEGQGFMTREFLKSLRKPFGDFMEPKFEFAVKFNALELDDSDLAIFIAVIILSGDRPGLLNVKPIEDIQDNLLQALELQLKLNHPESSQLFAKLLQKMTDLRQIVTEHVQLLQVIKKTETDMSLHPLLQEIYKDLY
In short: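 Protein-fragment complementation in HEK293T: Venus YFP halves (residues 1-158, 159-239, mutated to IFP1/IFP2) fused to PPARg/SRC-1. 8 h exposure; N/C ratio at 488 nm; DMSO negative control.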

[3] = target: Peroxisome proliferator-activated receptor gamma (Homo sapiens) (UniProt P37231); assay: OT_PPARg_PPARgSRC1_1440: Odyssey Thera (OT) 24-hour Protein-Complementation Assay for Peroxisome Proliferator-activated Receptor Gamma/ SRC-1 Co-activator (AID 2283388; active means hit-call score of the fitted dose curve at least 0.9, where 1 is the maximum;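 further: nuclear to cytoplasmic ratio of reconstituted Venus YFP fluorescence in fixed imaged cells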)
In short: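 Protein-fragment complementation between PPARg and coactivator SRC-1 was measured by fluorescence imaging in transiently transfected HEK293T cells after 24 h treatment. Signal was quantified as N/C ratio in the 488 nm channel, with DMSO as negative control.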

[4] = CEETOX_H295R_OHPREG: CeeTox H295R High-throughput Steroidogenesis Assay for OH-Pregnenolone (OHPREG) (AID 2283434); conditions: actives raise or lower the signal
In short: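 Hormone levels in spent medium were measured by tandem mass spectrometry following liquid-liquid extraction. Cells (H295R) had been forskolin-stimulated (10 uM, 48 h) before a 48 h chemical exposure at 0.1% DMSO, with activity fitted in both directions against DMSO.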

[5] = CEETOX_H295R_OHPROG: CeeTox H295R High-throughput Steroidogenesis Assay for OH-Progesterone (OHPROG) (AID 2283435); conditions: actives raise or lower the signal;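 on AC50: 17alpha-hydroxyprogesterone secreted into medium measured by HPLC-MS/MS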
In short: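 H295R, 10 uM forskolin prestim 48 h; cmpd in 0.1% DMSO 48 h; medium MTBE-extracted, HPLC-MS/MS for OH-progesterone; 7-pt std curve; bidirectional fit vs DMSO; MTT viability, chemicals diluted until viability >/=70%.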

[6] = CEETOX_H295R_CORTIC: CeeTox H295R High-throughput Steroidogenesis Assay for Corticosterone (CORTIC) (AID 2283437); conditions: actives raise or lower the signal;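 further: corticosterone secreted into medium quantified by mass spectrometry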
In short: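 Corticosterone secreted into medium is measured by reverse-phase HPLC with tandem MS following liquid-liquid extraction. Cells are forskolin-stimulated (10 uM, 48 h) before 48 h test exposure; activity fitted in both directions against DMSO.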

[7] = CEETOX_H295R_CORTISOL: CeeTox H295R High-throughput Steroidogenesis Assay for Cortisol (AID 2283438); conditions: actives raise or lower the signal;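 further: cortisol secreted into medium quantified by LC-MS/MS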
In short: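 Forskolin 10 uM 48 h prestim → test cmpd in DMSO (0.1% final) 48 h → medium MTBE-extracted → LC-MS/MS cortisol vs 7-pt std curve. Gain/loss of signal fitted vs DMSO. MTT viability in same wells.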

[8] = CEETOX_H295R_DOC: CeeTox H295R High-throughput Steroidogenesis Assay for DOC (AID 2283439); conditions: actives raise or lower the signal
In short: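 Readout: 11-deoxycorticosterone in culture medium by reverse-phase C18 HPLC with ESI+ tandem MS after MTBE extraction. Cells: H295R, forskolin-primed (10 uM, 48 h), chemical-treated 48 h; DMSO 0.1% final. Activity fitted bidirectionally versus DMSO.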

[9] = CEETOX_H295R_ESTRADIOL: CeeTox H295R High-throughput Steroidogenesis Assay for Estradiol (AID 2283440); conditions: actives raise or lower the signal;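 further: estradiol secreted into medium quantified by LC-MS/MS after dansyl derivatisation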
In short: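 Estradiol secreted into the medium was measured by tandem mass spectrometry after liquid-liquid extraction and dansylation. Human H295R cells had been forskolin-primed (10 uM, 48 h) before a 48 h chemical exposure with 0.1% DMSO.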

[10] = CEETOX_H295R_ESTRONE: CeeTox H295R High-throughput Steroidogenesis Assay for Estrone (AID 2283441); conditions: actives raise or lower the signal;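 further: estrone secreted into medium measured by LC-MS/MS after dansyl derivatization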
In short: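 H295R cells prestimulated 48 h with 10 uM forskolin, then exposed 48 h to chemicals in 0.1% DMSO final; estrone in medium extracted with MTBE, dansyl-derivatized, quantified by HPLC-MS/MS; bidirectional fitting versus DMSO, viability by MTT.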

[11] = CEETOX_H295R_PROG: CeeTox H295R High-throughput Steroidogenesis Assay for Progesterone (PROG) (AID 2283442); conditions: actives raise or lower the signal
In short: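 Steps: seed H295R cells and let them adhere overnight; prime 48 h with 10 uM forskolin; dose with compound in DMSO at 0.1% final for 48 h; extract medium steroids with MTBE; measure progesterone by LC-MS/MS. MTT viability was run in the same wells.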

[12] = read-out: Tumor necrosis factor receptor superfamily member 6 (Homo sapiens) (UniProt P25445); assay: LTEA_HepaRG_FAS: Life Technologies and Expression Analysis (LTEA) Assay for Fas cell surface death receptor (FAS) using HepaRG (AID 2283447); conditions: mRNA level, 48 h; actives raise or lower the signal
In short: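 FAS transcript level was measured by TaqMan qRT-PCR against three housekeeping genes after 48 h chemical exposure. Cells were HepaRG, 0.5% DMSO vehicle, with a top concentration of 100 uM and half-log dilutions over eight points, in duplicate.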

[13] = read-out: Fatty acid synthase (Homo sapiens) (UniProt P49327); assay: LTEA_HepaRG_FASN: Life Technologies and Expression Analysis (LTEA) Assay for Fatty Acid Synthase (FASN) using HepaRG (AID 2283448); conditions: mRNA level, 48 h; actives raise or lower the signal;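 on AC50: differentiated human HepaRG liver cells in serum-free induction medium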
In short: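 FASN expression changes, up or down relative to 0.5% DMSO, were measured by qRT-PCR in human HepaRG cells after 48 h treatment with chemicals at eight concentrations (half-log steps from 100 uM).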

[14] = read-out: Cyclin Dependent Kinase Inhibitor 1A (CDKN1A), CDKN1A (gene 1026); assay: LTEA_HepaRG_CDKN1A: Life Technologies and Expression Analysis (LTEA) Assay for Cyclin Dependent Kinase Inhibitor 1A (CDKN1A) using HepaRG (AID 2283450); conditions: mRNA level, 48 h; actives raise or lower the signal
In short: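 Read-out is CDKN1A mRNA by TaqMan qRT-PCR, normalized to three housekeeping genes and fitted in both directions against the DMSO baseline. Human HepaRG cells were treated 48 h with test chemicals up to 100 uM in half-log steps, 0.5% DMSO.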

[15] = read-out: Cyclin D1 (CCND1), CCND1 (gene 595); assay: LTEA_HepaRG_CCND1: Life Technologies and Expression Analysis (LTEA) Assay for Cyclin D1 (CCND1) using HepaRG (AID 2283451); conditions: mRNA level, 48 h; actives raise or lower the signal;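 on AC50: differentiated human HepaRG liver cells in serum-free induction medium; TaqMan qRT-PCR transcript level normalised to ACTB GAPDH and POLR2A housekeeping genes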
In short: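 HepaRG plated 48 h, medium switched to serum-free induction medium, chemicals added in duplicate (top 100 uM, half-log steps, 0.5% DMSO) for 48 h, cells lysed, RNA measured by TaqMan qRT-PCR.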

[16] = read-out: catalase (CAT), CAT (gene 847); assay: LTEA_HepaRG_CAT: Life Technologies and Expression Analysis (LTEA) Assay for catalase (CAT) using HepaRG (AID 2283452); conditions: mRNA level, 48 h; actives raise or lower the signal;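 on AC50: TaqMan qRT-PCR signal normalized to ACTB GAPDH and POLR2A housekeeping genes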
In short: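 Expression of CAT was quantified by TaqMan qRT-PCR with ACTB/GAPDH/POLR2A normalization after 48 h chemical exposure of HepaRG. Eight-point half-log series, top 100 uM, in 0.5% DMSO; gain or loss fitted against vehicle.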

[17] = target: Bile acid receptor (Homo sapiens) (UniProt Q96RI1); assay: OT_FXR_FXRSRC1_0480: Odyssey Thera (OT) 8-hour HEK293T Protein-Complementation Assay for Farnesoid X receptor/SRC-1 Co-activator (AID 2283383; active means hit-call score of the fitted dose curve at least 0.9, where 1 is the maximum)
Sequence of Bile acid receptor (Homo sapiens) (Q96RI1 whole entry, looked up, the tested form may be a part): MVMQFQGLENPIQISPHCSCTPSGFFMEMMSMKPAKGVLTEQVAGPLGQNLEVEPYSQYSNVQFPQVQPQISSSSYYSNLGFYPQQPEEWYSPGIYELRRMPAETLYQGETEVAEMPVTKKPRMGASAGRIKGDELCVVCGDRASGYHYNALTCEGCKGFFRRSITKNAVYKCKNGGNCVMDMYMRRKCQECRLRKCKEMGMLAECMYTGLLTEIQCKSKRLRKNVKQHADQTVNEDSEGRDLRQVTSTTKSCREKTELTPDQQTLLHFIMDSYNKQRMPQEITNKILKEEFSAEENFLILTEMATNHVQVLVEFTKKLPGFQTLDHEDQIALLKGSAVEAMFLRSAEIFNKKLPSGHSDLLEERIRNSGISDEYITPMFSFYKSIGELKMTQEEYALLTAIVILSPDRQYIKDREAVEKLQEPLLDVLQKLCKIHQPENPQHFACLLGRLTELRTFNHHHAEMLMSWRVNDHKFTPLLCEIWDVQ
In short: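 Human kidney HEK293T cells carried FXR/SRC-1 fragment-complementation constructs. Compounds were added and incubated 8 h. Reporter reassembly upon receptor–co-activator interaction was then quantified by fluorescence, with curves fitted in the positive direction relative to DMSO.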

[18] = target: Bile acid receptor (Homo sapiens) (UniProt Q96RI1); assay: OT_FXR_FXRSRC1_1440: Odyssey Thera (OT) 24-hour HEK293T Protein-Complementation Assay for Farnesoid X receptor/SRC-1 Co-activator (AID 2283384; active means hit-call score of the fitted dose curve at least 0.9, where 1 is the maximum)
In short: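 Compounds are applied to human kidney HEK293T cells expressing bait and prey fused to reporter protein fragments; after 24 h, reconstituted reporter fluorescence is measured. Activity is fitted as signal gain over DMSO.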

[19] = target: Retinoic acid receptor RXR-alpha (Homo sapiens) (UniProt P19793); assay: OT_NURR1_NURR1RXRa_1440: Odyssey Thera (OT) 24-hour HEK293T Protein Complementation Assay for Nurr1/retinoid X receptor (RXR) (AID 2283386; active means hit-call score of the fitted dose curve at least 0.9, where 1 is the maximum)
Sequence of Retinoic acid receptor RXR-alpha (Homo sapiens) (P19793 whole entry, looked up, the tested form may be a part): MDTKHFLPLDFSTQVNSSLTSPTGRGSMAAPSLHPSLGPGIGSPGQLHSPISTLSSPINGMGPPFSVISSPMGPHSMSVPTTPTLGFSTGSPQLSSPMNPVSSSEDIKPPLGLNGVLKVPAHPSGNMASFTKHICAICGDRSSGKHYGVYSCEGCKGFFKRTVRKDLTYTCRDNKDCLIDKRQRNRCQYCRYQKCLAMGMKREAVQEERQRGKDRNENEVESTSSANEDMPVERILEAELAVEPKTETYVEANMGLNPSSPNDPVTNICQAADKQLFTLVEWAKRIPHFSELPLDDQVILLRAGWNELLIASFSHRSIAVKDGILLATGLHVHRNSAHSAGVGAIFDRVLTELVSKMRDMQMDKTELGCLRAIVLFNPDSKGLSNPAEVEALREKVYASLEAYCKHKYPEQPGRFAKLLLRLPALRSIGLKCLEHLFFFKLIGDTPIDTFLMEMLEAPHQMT
In short: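 Interaction of Nurr1 with RXRα brings fused reporter fragments together in human HEK293T cells, restoring a functional reporter. Fluorescence intensity is measured 24 h after chemical treatment, and values are analysed in the positive direction against DMSO.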

[20] = CEETOX_H295R_ANDR: CeeTox H295R High-throughput Steroidogenesis Assay for Androstenedione (ANDR) (AID 2283436); conditions: actives raise or lower the signal;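 further: human H295R adrenal cells exposed for 48 h with androstenedione measured in medium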
In short: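 Read-out is androstenedione secreted into medium, measured by tandem mass spectrometry after liquid-liquid extraction. Cells were H295R, dosed for 48 h per modified OECD 456; activity fitted in both directions relative to DMSO.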

Measured: AC50

Sequence of Fatty acid synthase (Homo sapiens) (P49327 whole entry, looked up): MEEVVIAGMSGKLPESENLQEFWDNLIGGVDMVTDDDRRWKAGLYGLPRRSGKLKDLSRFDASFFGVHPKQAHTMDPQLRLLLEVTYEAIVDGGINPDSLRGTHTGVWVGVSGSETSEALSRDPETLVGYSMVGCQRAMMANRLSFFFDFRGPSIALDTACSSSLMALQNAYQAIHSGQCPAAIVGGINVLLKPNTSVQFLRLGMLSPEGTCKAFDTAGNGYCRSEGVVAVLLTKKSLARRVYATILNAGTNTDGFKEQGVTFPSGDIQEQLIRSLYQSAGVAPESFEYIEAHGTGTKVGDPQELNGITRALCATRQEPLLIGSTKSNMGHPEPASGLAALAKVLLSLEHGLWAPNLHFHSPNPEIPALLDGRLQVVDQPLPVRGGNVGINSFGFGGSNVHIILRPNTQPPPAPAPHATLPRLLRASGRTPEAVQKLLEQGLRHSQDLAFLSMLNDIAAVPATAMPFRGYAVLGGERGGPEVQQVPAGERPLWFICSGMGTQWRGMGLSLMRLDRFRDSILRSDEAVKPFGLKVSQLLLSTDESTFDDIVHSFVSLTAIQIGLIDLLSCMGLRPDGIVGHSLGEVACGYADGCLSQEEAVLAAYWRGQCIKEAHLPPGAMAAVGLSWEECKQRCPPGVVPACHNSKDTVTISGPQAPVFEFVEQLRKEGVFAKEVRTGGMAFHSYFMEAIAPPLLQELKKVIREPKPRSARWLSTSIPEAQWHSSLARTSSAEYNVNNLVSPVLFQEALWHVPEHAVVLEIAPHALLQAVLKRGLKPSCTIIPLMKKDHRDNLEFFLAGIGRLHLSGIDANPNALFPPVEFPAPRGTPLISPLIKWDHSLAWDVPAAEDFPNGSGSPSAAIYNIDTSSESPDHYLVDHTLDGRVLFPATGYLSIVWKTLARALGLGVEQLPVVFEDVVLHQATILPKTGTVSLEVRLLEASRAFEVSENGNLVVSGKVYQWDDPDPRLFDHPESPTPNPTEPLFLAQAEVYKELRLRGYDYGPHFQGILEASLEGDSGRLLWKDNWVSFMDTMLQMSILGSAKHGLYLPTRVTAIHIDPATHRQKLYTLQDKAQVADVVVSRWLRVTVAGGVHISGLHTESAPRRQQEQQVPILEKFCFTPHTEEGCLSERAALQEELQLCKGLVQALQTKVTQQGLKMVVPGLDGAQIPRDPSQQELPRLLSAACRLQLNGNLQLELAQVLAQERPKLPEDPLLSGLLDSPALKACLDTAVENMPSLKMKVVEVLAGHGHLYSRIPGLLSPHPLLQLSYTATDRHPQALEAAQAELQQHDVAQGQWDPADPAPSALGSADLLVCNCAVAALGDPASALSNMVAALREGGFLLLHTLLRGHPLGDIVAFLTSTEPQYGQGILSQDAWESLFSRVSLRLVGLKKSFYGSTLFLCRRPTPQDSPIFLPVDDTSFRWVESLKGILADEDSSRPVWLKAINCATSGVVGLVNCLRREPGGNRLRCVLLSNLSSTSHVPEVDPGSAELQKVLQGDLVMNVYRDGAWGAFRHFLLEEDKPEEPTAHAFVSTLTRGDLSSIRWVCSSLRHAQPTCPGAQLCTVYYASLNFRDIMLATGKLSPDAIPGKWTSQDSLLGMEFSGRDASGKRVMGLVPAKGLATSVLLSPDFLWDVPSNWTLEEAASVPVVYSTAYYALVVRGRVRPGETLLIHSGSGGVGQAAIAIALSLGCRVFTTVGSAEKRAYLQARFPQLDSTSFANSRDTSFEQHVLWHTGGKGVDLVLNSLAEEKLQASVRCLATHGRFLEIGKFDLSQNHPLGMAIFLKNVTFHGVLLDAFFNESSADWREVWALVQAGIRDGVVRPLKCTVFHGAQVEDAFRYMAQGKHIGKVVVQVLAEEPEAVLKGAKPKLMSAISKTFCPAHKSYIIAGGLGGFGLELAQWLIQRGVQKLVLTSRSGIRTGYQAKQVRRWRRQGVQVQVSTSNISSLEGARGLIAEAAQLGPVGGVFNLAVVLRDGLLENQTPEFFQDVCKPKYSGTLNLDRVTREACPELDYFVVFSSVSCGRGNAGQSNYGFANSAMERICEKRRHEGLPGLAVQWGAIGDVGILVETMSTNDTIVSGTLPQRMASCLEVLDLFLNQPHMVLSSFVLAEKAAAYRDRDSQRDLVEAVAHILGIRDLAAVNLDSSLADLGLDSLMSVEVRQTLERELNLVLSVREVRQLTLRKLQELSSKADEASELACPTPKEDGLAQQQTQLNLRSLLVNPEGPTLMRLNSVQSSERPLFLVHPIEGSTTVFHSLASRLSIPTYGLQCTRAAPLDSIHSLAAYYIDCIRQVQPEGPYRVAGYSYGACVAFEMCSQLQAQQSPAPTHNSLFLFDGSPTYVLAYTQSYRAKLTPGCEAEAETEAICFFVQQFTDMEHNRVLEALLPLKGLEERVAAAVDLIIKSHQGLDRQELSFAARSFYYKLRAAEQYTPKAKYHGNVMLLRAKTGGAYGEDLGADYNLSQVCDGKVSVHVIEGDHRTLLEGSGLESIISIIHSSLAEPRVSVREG

CC1(C)C(C=C(Cl)Cl)C1C(=O)OC(C#N)c1ccc(F)c(Oc2ccccc2)c1 (stereo not drawn)
not listed: [17] | [18] | [19] | [20]
inactive: all other assays above

Oc1cc(Cl)ccc1Oc1ccc(Cl)cc1Cl
active: [17] 11.9 µM | [18] 12 µM | [13] 69.9 µM | [15] 85.2 µM | [16] 90.2 µM
inactive: [2] | [3] | [4] | [5] | [6] | [7] | [8] | [11] | [12] | [13] | [14] | [15] | [16]

CCOCN(C(=O)CCl)c1c(C)cccc1CC
inactive: [1] | [19] | [2] | [3] | [12] | [14] | [15]
active: [13] 90.8 µM | [16] 80 µM

CC(C)(C)C(O)/C(=C\c1ccc(Cl)cc1Cl)n1cncn1 (stereo not drawn)
active: [1] 93.6 µM | [13] 80.6 µM | [14] 27.5 µM | [15] 82.5 µM | [16] 27.3 µM
not listed: [17] | [18] | [19] | [20]
inactive: all other assays above

ClC1C(Cl)C(Cl)C(Cl)C(Cl)C1Cl (stereo not drawn)
active: [4] 50 µM
inactive: [17] | [18] | [19] | [2] | [3] | [12] | [13] | [14] | [15] | [16]

COP(=S)(OC)Oc1ccc(SC)c(C)c1
active: [5] 21.5 µM
not listed: [13] | [17] | [18] | [20]
inactive: all other assays above

O=C(O)COc1ccc(Cl)cc1Cl
not listed: [1] | [2] | [3] | [9] | [10] | [17] | [18] | [20]
inactive: all other assays above

N#CN
inactive: [1] | [2] | [3] | [12] | [13] | [14] | [15] | [16]

N#Cc1c(Cl)c(Cl)c(Cl)c(C#N)c1Cl
active: [13] 35.5 µM | [15] 13.5 µM | [16] 65.7 µM
not listed: [17] | [18] | [19] | [20]
inactive: all other assays above

CNC(=O)CSP(=S)(OC)OC
not listed: [6] | [7] | [8] | [17] | [18] | [20]
inactive: all other assays above

O=[N+]([O-])c1c(Cl)c(Cl)c(Cl)c(Cl)c1Cl
active: [15] 50 µM
not listed: [17] | [18] | [19]
inactive: all other assays above

From PubChem BioAssay (EPA / NIEHS)
